This is a sample that favours compounds with a hit; in the whole collection about 3% have one here.
Tau fluor cs: counter-screen for tau fibril formation inhibitors; tau K18 P301L Alexa594 fluorescence, heparin fibrillization; hit rate 0.93% among 280,000; Potency, µM (highest dose often 57.7 µM), inactives show at the top dose activity change, negative = decrease; further: nearly all actives have a fitted effect of over 55% in size
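Human K18 P301L tau (15 uM unlabeled plus 0.24 uM Alexa 594-labeled, final) in 100 mM sodium acetate pH 7 was mixed with compound and 20 uM heparin and incubated 6 hr at 37 C.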
TexasRed fluor: Texas Red fluorescence interference in TRb-SRC2 counter-screen; Potency, µM (series often up to 106 µM), for the others: at the top dose fluorescence change, negative = quenching; hit rate 0.29% among 280,000; TRb/SRC2 Texas Red total fluorescence interference; active means well fitted curve in either direction with a large enough effect; inconclusive means small, poorly fitted or top-dose-only effect
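Human TRb ligand-binding domain at 0.6 uM with 20 nM Texas Red SRC2 peptide in Tris buffer containing 1 uM T3 and 5% DMSO, incubated with compound 5 h at ambient temperature. Total fluorescence (555/632 nm) calculated as parallel + 2 × perpendicular.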
Tau ThT inhib: blocks human tau fibril formation measured by thioflavin T | recombinant tau K18 P301L (four-repeat tau fragment), heparin-induced fibrillization, ThT fluorescence | P10636 | hit rate 2.1% among 270,000 | Potency, µM (top dose mostly 57.4 µM), without a hit: top-dose activity, negative = inhibition, actives largely listed as inhibitors; further: nearly all actives have a fitted effect of over 55% in size
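Tau K18 P301L fragment (15 uM unlabeled plus 0.24 uM Alexa 594-labeled) in 100 mM sodium acetate pH 7 with compound, fibrillization induced by 20 uM heparin for 6 hr at 37 C. Thioflavin T (30 uM) added, fluorescence read after 1 hr (ex 450, em 510 nm).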
TRb-SRC2 inh: disrupts binding of human TR beta to SRC2; P10828; TRbeta-SRC2 peptide binding, fluorescence polarization; receptor liganded with 1 µM T3; Potency, µM (doses to about 106 µM), for the others: top-dose activity change, negative = inhibition, most hits filed as inhibitors; hit rate 0.065% among 280,000; AID 1469;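 further: plate controls were bound peptide for no effect and peptide without receptor for full effect; nearly all actives have a fitted effect of over 50% in size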
Target sequence (P10828 whole entry, looked up): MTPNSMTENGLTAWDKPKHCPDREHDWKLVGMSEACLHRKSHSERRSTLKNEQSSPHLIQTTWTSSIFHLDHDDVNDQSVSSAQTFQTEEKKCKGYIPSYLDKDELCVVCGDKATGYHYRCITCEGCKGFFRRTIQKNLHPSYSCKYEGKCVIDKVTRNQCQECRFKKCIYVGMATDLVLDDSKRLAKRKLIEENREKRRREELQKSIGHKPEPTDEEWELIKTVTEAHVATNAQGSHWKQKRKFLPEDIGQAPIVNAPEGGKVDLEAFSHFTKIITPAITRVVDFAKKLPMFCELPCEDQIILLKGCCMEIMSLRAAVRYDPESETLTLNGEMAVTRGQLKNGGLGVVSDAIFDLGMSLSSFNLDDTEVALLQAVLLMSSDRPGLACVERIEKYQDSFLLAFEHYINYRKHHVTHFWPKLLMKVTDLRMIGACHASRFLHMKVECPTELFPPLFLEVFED
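Decrease in fluorescence polarization of 20 nM Texas Red SRC2 coactivator peptide flagged inhibition of its binding to 0.6 uM TRb LBD; 1 uM T3 included, incubation 5 hr, ex 555/em 632 nm.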
Tau fibril FP: inhibitors of human tau fibril formation; P10636; K18 P301L tau heparin fibrillization, Alexa594 FP, 6 h; Potency, µM (top dose mostly 57.7 µM), for inactives: at the highest dose activity, negative = inhibition, most hits filed as inhibitors; hit rate 0.39% among 280,000; further: nearly all actives have a fitted effect of over 55% in size
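Human K18 P301L fragment (15 uM unlabeled plus 0.24 uM Alexa 594-labeled) in 100 mM sodium acetate pH 7 with compound, aggregation induced by 20 uM heparin for 6 hr at 37 C. ThT (30 uM) added for 1 hr, then Alexa 594 FP read.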
* marks the source's active call; other numbers are inactive results; ? = inconclusive; . = not tested or not shown; [ ] = remark or other dose. Unless noted, the call rests on the fitted dose curve; in most records, active means well fitted curve in the direction sought with a large enough effect; inconclusive means small, poorly fitted or top-dose-only effect, or another doubt; inactive means no such curve, though single readings can be large; an effect the other way counts as inactive or inconclusive. Unless noted, on the % scale 0 is the no-effect control and ±100 the full control effect; potency means the concentration at half of the fitted maximal effect.

SMILES | Tau fluor cs | TexasRed fluor | Tau ThT inhib | TRb-SRC2 inh | Tau fibril FP
COc1ccccc1N1CCN(CC(O)COc2c(OC)cccc2OC)CC1 (configuration not stated) | ? | -1% | 20µM* | -1% | ?
Cc1ccccc1NC(=O)c1cccc2nc3ccccc3nc12 | ? | -8% | 8.9µM* | -9% | ?
CCn1c(-c2ccccc2O)n[nH]c1=S | 0% | 0% | -1% | 0% | 1%
CSc1nc2sc3c(c2c(=O)n1Cc1ccccc1)CCC(C(C)(C)C)C3 (configuration not stated) | -7% | ? | -10% | -16% | 0%
COC1=C(Nc2ccc(O)cc2)C(=O)c2ccccc2C1=O | ? | ? | 13µM* | 35µM* | ?
Cc1nn(Cc2noc(C(=O)NCc3cccc(F)c3)n2)c(C)c1Br | -17% | -5% | -11% | 4% | 4%
O=C1[C@H]2[C@H]3[C@H](O)[C@H](O)C/C(=N/OC[C@@H](O)COCc4ccco4)[C@@H]3CC[C@@H]2C(=O)N1c1cccc(Oc2ccccc2)c1 | -10%[11.6 µM] | -5%[11.2 µM] | -9%[11.5 µM] | 0%[11.2 µM] | -6%[11.6 µM]
COc1ccc(/C=N/NC(=O)c2cc(-c3cccnc3)nc3ccccc23)c(OC)c1 | -21% | 0% | -3% | 2% | ?
COc1cc(/C=C2\SC(=Nc3ccc(O)cc3)NC2=O)cc(OC)c1O | -4% | -23% | ? | 12% | 4%
Cc1ccc2c(CC(=O)Nc3cccc(C(F)(F)F)c3)coc2c1 | ? | -4% | 1% | -2% | 25µM*
Cc1ccc(C(=O)Nc2cccc([N+](=O)[O-])c2)cc1S(=O)(=O)Nc1ccc(NC(=O)c2ccccc2)cc1 | 4.5µM*[quencher] | -2% | -16% | 11% | ?
O=C(Oc1ccccc1F)c1nc(SCc2ccc(F)cc2)ncc1Cl | -25% | -1% | 20µM* | 2% | -15%
CC(C)c1ccc(OCC(=O)N(c2ccccn2)C2CCCCC2)cc1 | -9% | 5.6µM*[quencher] | -6% | -26%[53 µM] | 5%
CNc1ccc(Br)cc(C(=O)/C=C/c2ccc(OC)cc2OC)c1=O | ? | -4% | 11µM* | 3% | ?
COc1ccc(-c2nc(-c3ccccc3)c(NC(C)(C)C)o2)cc1 | -3% | -3% | -2% | 7% | -5%
COc1ccccc1C1NC=C([N+](=O)[O-])C=C1[N+](=O)[O-] (configuration not stated) | ? | -8% | 11µM* | 0% | ?
C=CCN1C(=O)/C(=C/c2ccc(O)c(OC)c2)S/C1=N/c1nccs1 | 28µM*[quencher] | -7% | ? | 9% | 0%
Cc1cccc(N=C2NN=C(c3c(C)[nH]c4ccccc34)CS2)c1 | -1% | -3% | 0% | -8% | -8%
COc1cc([N+](=O)[O-])cc(/C=N/NC(=O)c2cc(-c3ccccc3)nc3ccccc23)c1O | ? | -8% | 16µM* | 5% | 13%
O=C(N/N=C/c1ccc([N+](=O)[O-])o1)c1cc2c(ccc3ccccc32)o1 | ? | -2% | 1.1µM* | -7% | -8%
CC1OC(OCC2OC(Oc3c(-c4ccc(O)c(O)c4)oc4cc(O)cc(O)c4c3=O)C(O)C(O)C2O)C(O)C(O)C1O (configuration not stated) | -17% | -6% | ? | -7% | -14%
O=C(Nc1ccc2[nH]c(=S)sc2c1)Nc1ccccc1F | 11µM*[quencher] | -7% | 11µM* | 3% | -6%
O=C(O)C(C(=O)/C=C/c1ccco1)=C1SCCS1 | -16% | -10% | 16µM* | -7% | ?
COc1ccc(NC(=O)c2cc(S(=O)(=O)N3CCCCC3)cn2C)cc1Cl | 0% | -1% | 12% | 2% | -3%
CCc1ccc(/C=N/N2CCN(c3ccccn3)CC2)cc1 | -24% | 1% | ? | 6% | -4%
Cc1ccc(S(=O)(=O)/N=C2/C=C(C3C(=O)CC(C)(C)CC3=O)C(=O)c3ccccc32)cc1 | 8.9µM*[quencher] | -1% | 8.9µM* | -3% | 22µM*
CCOC(=O)c1ccccc1NC(=O)Cn1c(=O)n(Cc2nc(C)no2)c(=O)c2ccccc21 | -7% | -1% | 4% | 0% | 2%
CC1(C)CCC2=C(O1)c1ccccc1C(=O)C2=O | -24% | -7% | 13µM* | ? | ?
